Assay results: PubChem BioAssay AID720631 (The Scripps Research Institute Molecular Screening Center, 2013)
Some of the results follow. Activity calls are given as the source filed them.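 How the source made its calls: active means inhibition above the mean of compounds lying within the control limits plus 3 SD (cut at about 16% in these data); inactive means the rest.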

biological target: Fibrinogen beta chain (Homo sapiens) (UniProt P02675); assay: Tn6 displacement from DD(E) complex – biochemical, fluorescence polarization, human fibrin, Tn6 probe, confirmation (AID 720631); details: FP displacement of TRITC-Tn6 peptide from DD(E); at 8.3 µM; active compounds read high; 0% = per-plate median of test wells;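 further: 0% = plate median of compound wells and 100% = inhibitor peptide control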
Sequence (P02675 whole entry, looked up): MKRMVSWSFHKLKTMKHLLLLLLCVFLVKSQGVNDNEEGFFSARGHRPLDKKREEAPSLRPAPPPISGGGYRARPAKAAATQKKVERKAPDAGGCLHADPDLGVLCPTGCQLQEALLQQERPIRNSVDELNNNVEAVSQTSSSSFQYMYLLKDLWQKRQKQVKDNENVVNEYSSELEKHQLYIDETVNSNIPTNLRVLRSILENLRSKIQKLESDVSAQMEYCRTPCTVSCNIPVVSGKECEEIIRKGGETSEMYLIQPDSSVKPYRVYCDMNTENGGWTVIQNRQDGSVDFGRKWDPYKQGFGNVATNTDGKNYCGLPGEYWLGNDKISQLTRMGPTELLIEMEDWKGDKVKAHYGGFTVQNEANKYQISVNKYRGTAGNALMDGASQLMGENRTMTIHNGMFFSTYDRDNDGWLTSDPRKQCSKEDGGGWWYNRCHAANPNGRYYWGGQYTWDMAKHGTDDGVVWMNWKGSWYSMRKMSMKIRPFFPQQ

inhibition, inactive:
CN1c2ccc(C=O)c3c(C=O)ccc(c23)N(C)C1(C)C -6.98%, COc1ccc(N2C(=O)NC(NS(=O)(=O)c3ccc(Cl)cc3)(C(F)(F)F)C2=O)cc1 (stereo not given) 1.83%, CCOC(=O)N1CCN(Cc2nc(N)nc(Nc3ccc(C)cc3)n2)CC1 -3.1%, Cc1ccc(-c2nc(C)sc2CC(=O)O)cc1 1.06%, Cc1nnsc1S(=O)(=O)Cc1ccccc1Cl -10.5%, CCOCC(=O)NCc1ccc2c(c1)cc(C)n2C 0.62%, COc1ccc(Nc2nc(-c3ccccc3)cs2)cc1 -0.61%, O=C(NCCNc1ccccc1[N+](=O)[O-])c1ccccc1F -1.55%, COc1cc(NC(=O)c2ccc(CNc3c(N4CCCC4)c(=O)c3=O)cc2)cc(OC)c1OC -4.66%, CCc1cc(-c2nnc(SCC(=O)NC3CC3)n2C)cs1 2.54%
